Drawing on PubChem BioAssay (NCI), this text covers growth for eight compounds.

Common to all, as to experiment: NCI-60 one-dose screen, 48 h (100 = growth as untreated, 0 = no growth, -100 = all killed)
The test system of test [1] is HCT-15 colon. As to conditions: 10 µM unless noted.
The test system of test [2] is HT29 colon. As to conditions: 10 µM unless noted.
The test system of test [3] is SNB-75 CNS. As to conditions: 10 µM unless noted.
Test [4] has as its system SNB-19 CNS. As to conditions: 10 µM unless noted.
The subject of test [5] is U251 CNS. Particulars: 10 µM unless noted.
Test [6] has as its system PC-3 prostate. As to conditions: 10 µM unless noted.
The subject of test [7] is SK-MEL-5 melanoma. Particulars: 10 µM unless noted.
In test [8] the test system is UACC-62 melanoma. Particulars: 10 µM unless noted.
Test [9] concerns LOX IMVI melanoma. As to conditions: 10 µM unless noted.
Test [10] concerns SK-MEL-28 melanoma. Particulars: 10 µM unless noted.
Test [11] relates to SK-MEL-2 melanoma. Particulars: 10 µM unless noted.
Test [12] concerns EKVX NSCLC. As to conditions: 10 µM.
Test [13] deals with SN12C renal. As to conditions: 10 µM unless noted.
In test [14] the test system is UO-31 renal. Particulars: 10 µM unless noted.
Test [15] concerns TK-10 renal. Particulars: 10 µM unless noted.
Test [16] has as its system ACHN renal. As to conditions: 10 µM unless noted.
In test [17] the test system is A498 renal. Particulars: 10 µM unless noted.
The subject of test [18] is CCRF-CEM leukemia. Particulars: 10 µM.
For test [19], the system named is MOLT-4 leukemia. Particulars: 10 µM unless noted.
Test [20] concerns CAKI-1 renal. As to conditions: 10 µM unless noted.

This is part of a sample that, as a whole, favours compounds with a hit. Of some 83,000 tested, about 20% had one in any assay.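 Method: cells in 96-well plates; compound added at one concentration; 48 h incubation; percent growth measured; values under 10 scored active.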 Values without a mark were called inactive. Active and inactive are the calls of the source.

In the case of `COc1ccc(-c2nc(SCC(C)C)nc(Nc3ccc([N+](=O)[O-])cc3)c2C#N)cc1`, the growth in [1] is 101%; in test [2], 97.1%; in test [3], 88.1%; in test [4], 88.4%; in test [5], 80.9%; in [6] it was 92.6%. Further, the growth in [7] is 96.3%; in test [8], 99%; in test [9], 91.7%; in test [10] it was 107%; in test [11], 105%; in [12], 98.5%. Moreover, the growth in test [13] is 72%; in [14], 79.7%; in test [15], 73%; in test [16], 41.7%; in test [17], 89.8%; in test [18] it was 78.1%. The growth in test [19] was 92.2%.
For `COc1ccc(CNCCCN2C(=O)c3ccc4c5c(ccc(c35)C2=O)C(=O)N(CCCNCc2ccc(OC)c(OC)c2OC)C4=O)c(OC)c1OC`, the growth is -63.7% (active) in [1]; -76.4% (active) in test [2]; -96.8% (active) in test [3]; -79.5% (active) in test [4]; -94.2% (active) in [5]; -71.9% (active) in test [6]. The growth in test [7] is -97.9% (active); in test [8], -78.4% (active); in [9] it was -84.7% (active); in [10], -92.9% (active); in test [11] it was -88.4% (active); in test [12], -77.2% (active). The growth is -90.8% (active) in [13]; -91.5% (active) in test [14]; -84.7% (active) in [15]; -90.3% (active) in test [16]; -52.5% (active) in test [20]; -43.9% (active) in test [19].
Take `Cc1c(Cc2ccccc2)c(=O)oc2c(C)c(OCC(=O)n3nc(C#N)cc3N)ccc12`: the growth in test [1] is 103%; in [2], 95.6%; in [3] it was 81%; in [4], 98.9%; in test [5] it was 106%; in [6], 89%. The growth in test [7] is 103%; in test [8], 99.1%; in test [9], 96.7%; in test [10], 106%; in test [11], 98.9%; in test [12], 97.7%. Further, the growth in test [13] is 102%; in test [14] it was 75.6%; in [15], 123%; in [16], 93.6%; in test [17], 126%; in test [18] it was 99.6%. For the same compound, in test [19], the growth was 98.5%.
With `O=C(/C=C\c1ccccc1Cl)c1ccccc1`, the growth was 89.9% in test [1]; 92.3% in test [2]; 86.7% in test [3]; 94.9% in [4]; 79.3% in test [5]; 93.8% in [6]. Also, the growth in test [7] is 92.2%; in [8], 89.7%; in test [9], 82.1%; in [10], 110%; in test [11] it was 128%; in [12] it was 96.4%. Besides, the growth in test [13] was 102%; in test [14] it was 71.5%; in test [15], 111%; in test [16], 92.5%; in test [20], 90.8%; in [18] it was -16.3% (active). Besides, the growth in test [19] was 91.8%.
As to `Cc1cc2c(-c3nc4ccccc4n3C)c(O)c(O)cc2c(O)c1-c1c(C)cc2c(-c3nc4ccccc4n3C)c(O)c(O)cc2c1O`, the growth was 78.9% in test [1]; 25.2% in test [2]; 69% in [3]; 15.4% in [4]; 13.5% in [5]; 27.3% in test [6]. Moreover, the growth in [7] is 91.3%; in test [8], 28.9%; in test [9], 30.4%; in [10], 58.1%; in test [11], 37.2%; in [12], 56.8%. The growth in [13] was 35.2%; in [14] it was 76.3%; in [15], 57.1%; in [16], 89.1%; in test [17], 28.5%; in [18] it was 20.5%. Further, the growth in test [19] was 26.7%.
For the compound `O=C(Nn1cnc2ccccc21)N1CCCC1`, the growth in test [1] is 112%; in test [2] it was 109%; in [3] it was 107%; in test [4], 110%; in test [5], 99.8%; in [6], 106%. The growth in test [7] is 113%; in test [8], 105%; in [9], 98.1%; in test [10] it was 116%; in test [11] it was 116%; in [12], 94%. For the same compound, the growth in test [13] was 106%; in test [14], 88.1%; in [15], 113%; in test [16], 99.1%; in [20], 98.8%; in test [17] it was 115%. Besides, the growth in [19] was 87.1%.
Regarding `OC(c1ccccc1)(c1ccccc1)C(F)(F)F`, the growth in test [1] was 107%; in test [2] it was 103%; in test [3], 111%; in test [4] it was 113%; in [5] it was 109%; in test [6] it was 88.4%. The growth was 109% in test [7]; 102% in test [8]; 105% in [9]; 117% in test [10]; 97.7% in [11]; 102% in test [12]. Also, the growth in [13] was 94.9%; in test [14], 98.1%; in test [15], 95.7%; in test [16], 94.8%; in test [20], 97.8%; in test [18], 84.7%. Besides, the growth in [19] was 102%.
For `C[C@]12C=CC(=O)C=C1[C@@H](F)C[C@@H]1[C@@H]2[C@@H](O)C[C@@]2(C)[C@H]1CC[C@]2(O)C(=O)CO`, the growth is 108% in test [1]; 103% in [2]; 145% in test [3]; 96.2% in test [4]; 108% in test [5]; 97.1% in test [6]. For the same compound, the growth is 120% in test [7]; 110% in test [8]; 103% in [9]; 124% in [10]; 107% in [11]; 83% in test [12]. In addition, the growth in [13] is 69.8%; in test [14], 79.3%; in [15], 107%; in test [16], 99.4%; in test [20], 88.6%; in test [18], 46.5%. In addition, the growth in test [19] is 108%.
